Assay results reported in the supplement of paper PMC10849652.
The full data set covers some 7,900 targets. This sample favours those with a hit. About 0.6% of all pairs of compound and target were hits. Unmarked numbers belong to inactive results.

Experiments:
Assay in all cases: log2 fold change, soluble protein after heating vs DMSO (PISA); higher = thermal stabilisation; K562 cells, 10 uM, 30 min; active = over 0.2 and 3.5 SD of the protein, either way, in both replicates (recomputed)
[1] = compound: COC1=CC=C(C=C1)CN2C=CC3=C2C=C(C=C3)C(=O)NO
Outline: (§1)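 Soluble protein was quantified by TMTpro 16plex LC-MS/MS after channel sums were equalised. It was obtained as the supernatant after 21,000xg for 90 min from pooled aliquots of K562 cells (2×10^6 cells/mL, 10 μM compound, 30 min) heated for 3 min across 48°C-58°C and extracted in PBS with 0.5% NP-40 at 4°C. Thermal stability values are relative to control samples and come from duplicates. They are given as log2 fold changes.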

filanesib = compound: CON(C)C(=O)N1N=C(c2cc(F)ccc2F)S[C@@]1(CCCN)c1ccccc1 [filanesib]
Outline: as §1

zotarolimus = compound: CO[C@H]1C[C@@H]2CC[C@@H](C)[C@@](O)(O2)C(=O)C(=O)N2CCCC[C@H]2C(=O)O[C@H]([C@H](C)C[C@@H]2CC[C@H](n3cnnn3)[C@H](OC)C2)CC(=O)[C@H](C)/C=C(\C)[C@@H](O)[C@@H](OC)C(=O)[C@H](C)C[C@H](C)/C=C/C=C/C=C/1C [zotarolimus]
Outline: as §1

idasanutlin = compound: COc1cc(C(=O)O)ccc1NC(=O)[C@@H]1N[C@@H](CC(C)(C)C)[C@](C#N)(c2ccc(Cl)cc2F)[C@H]1c1cccc(Cl)c1F [idasanutlin]
Outline: as §1

alisertib = compound: COc1cc(Nc2ncc3c(n2)-c2ccc(Cl)cc2C(c2c(F)cccc2OC)=NC3)ccc1C(=O)O [alisertib]
Outline: as §1

[2] = compound: COc1cc2nc(-c3cc(F)ccc3O)nc(N[C@@H]3CNC[C@H]3C(C)(C)O)c2cc1OC
Outline: as §1

gefitinib = compound: COc1cc2ncnc(Nc3ccc(F)c(Cl)c3)c2cc1OCCCN1CCOCC1 [gefitinib]
Outline: as §1

[3] = compound: COc1cccc2cc(-c3nc([C@H]4CC[C@H](C(=O)O)CC4)n4ncnc(N)c34)[nH]c12
Outline: as §1

lapatinib = compound: CS(=O)(=O)CCNCc1ccc(-c2ccc3ncnc(Nc4ccc(OCc5cccc(F)c5)c(Cl)c4)c3c2)o1 [lapatinib]
Outline: as §1

pictilisib = compound: CS(=O)(=O)N1CCN(Cc2cc3nc(-c4cccc5[nH]ncc45)nc(N4CCOCC4)c3s2)CC1 [pictilisib]
Outline: as §1

Sequence of UniProt Q9H1E3 (Q9H1E3 whole entry, looked up): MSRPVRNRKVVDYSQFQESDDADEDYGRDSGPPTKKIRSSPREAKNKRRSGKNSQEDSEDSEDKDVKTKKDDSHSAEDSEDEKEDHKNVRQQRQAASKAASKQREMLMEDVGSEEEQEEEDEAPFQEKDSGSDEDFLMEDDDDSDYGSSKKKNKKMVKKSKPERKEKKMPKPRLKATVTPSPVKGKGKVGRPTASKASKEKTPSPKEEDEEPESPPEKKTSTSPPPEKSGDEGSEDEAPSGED
Sequence of UniProt P11586 (P11586 whole entry, looked up): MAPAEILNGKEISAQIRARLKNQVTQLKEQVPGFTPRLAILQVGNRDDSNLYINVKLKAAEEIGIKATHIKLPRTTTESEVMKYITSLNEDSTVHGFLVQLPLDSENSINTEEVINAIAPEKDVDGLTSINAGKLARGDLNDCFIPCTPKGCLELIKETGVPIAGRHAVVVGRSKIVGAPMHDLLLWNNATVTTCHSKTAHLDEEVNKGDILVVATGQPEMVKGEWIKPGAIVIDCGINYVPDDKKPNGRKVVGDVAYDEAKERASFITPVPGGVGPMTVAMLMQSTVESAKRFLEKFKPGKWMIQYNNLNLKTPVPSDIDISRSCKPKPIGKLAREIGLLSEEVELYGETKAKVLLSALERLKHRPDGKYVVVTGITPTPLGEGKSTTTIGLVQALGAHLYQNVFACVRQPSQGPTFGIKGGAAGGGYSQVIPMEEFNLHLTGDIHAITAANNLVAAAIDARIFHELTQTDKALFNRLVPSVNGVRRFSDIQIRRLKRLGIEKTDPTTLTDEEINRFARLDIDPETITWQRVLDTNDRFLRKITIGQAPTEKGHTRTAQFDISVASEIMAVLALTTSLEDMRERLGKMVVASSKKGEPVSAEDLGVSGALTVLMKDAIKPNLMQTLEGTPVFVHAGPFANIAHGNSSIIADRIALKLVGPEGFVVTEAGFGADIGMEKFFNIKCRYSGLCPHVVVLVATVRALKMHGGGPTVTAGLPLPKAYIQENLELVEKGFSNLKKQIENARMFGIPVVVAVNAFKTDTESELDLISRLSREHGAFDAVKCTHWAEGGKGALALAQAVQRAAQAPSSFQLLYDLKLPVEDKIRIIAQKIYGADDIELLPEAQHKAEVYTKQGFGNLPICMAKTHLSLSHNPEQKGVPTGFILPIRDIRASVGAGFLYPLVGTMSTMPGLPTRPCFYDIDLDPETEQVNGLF
Sequence of UniProt Q8NCF5 (Q8NCF5 whole entry, looked up): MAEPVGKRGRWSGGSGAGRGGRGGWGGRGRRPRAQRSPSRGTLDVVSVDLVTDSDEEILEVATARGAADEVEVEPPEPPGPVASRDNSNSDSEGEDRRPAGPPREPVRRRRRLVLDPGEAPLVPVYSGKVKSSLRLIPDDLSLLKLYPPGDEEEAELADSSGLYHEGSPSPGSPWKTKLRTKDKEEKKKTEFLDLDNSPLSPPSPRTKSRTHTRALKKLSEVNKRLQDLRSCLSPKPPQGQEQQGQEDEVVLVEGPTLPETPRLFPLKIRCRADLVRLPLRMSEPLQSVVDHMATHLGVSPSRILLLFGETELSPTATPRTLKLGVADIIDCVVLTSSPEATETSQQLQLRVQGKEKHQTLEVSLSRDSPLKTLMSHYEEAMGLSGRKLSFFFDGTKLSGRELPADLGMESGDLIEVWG
Sequence of UniProt Q9NWU1 (Q9NWU1 whole entry, looked up): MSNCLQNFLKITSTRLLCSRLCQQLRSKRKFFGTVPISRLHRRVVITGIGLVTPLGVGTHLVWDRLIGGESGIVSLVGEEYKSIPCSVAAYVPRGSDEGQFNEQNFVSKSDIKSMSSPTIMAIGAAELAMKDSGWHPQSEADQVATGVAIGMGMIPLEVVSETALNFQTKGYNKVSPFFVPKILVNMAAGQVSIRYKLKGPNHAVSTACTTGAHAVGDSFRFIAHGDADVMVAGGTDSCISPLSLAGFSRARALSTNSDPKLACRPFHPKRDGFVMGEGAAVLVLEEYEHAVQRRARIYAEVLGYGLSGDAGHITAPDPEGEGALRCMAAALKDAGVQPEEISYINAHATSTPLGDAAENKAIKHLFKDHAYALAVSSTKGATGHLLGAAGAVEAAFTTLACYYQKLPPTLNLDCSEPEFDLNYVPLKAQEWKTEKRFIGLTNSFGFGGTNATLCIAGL
Sequence of UniProt Q8N6M0 (Q8N6M0 whole entry, looked up): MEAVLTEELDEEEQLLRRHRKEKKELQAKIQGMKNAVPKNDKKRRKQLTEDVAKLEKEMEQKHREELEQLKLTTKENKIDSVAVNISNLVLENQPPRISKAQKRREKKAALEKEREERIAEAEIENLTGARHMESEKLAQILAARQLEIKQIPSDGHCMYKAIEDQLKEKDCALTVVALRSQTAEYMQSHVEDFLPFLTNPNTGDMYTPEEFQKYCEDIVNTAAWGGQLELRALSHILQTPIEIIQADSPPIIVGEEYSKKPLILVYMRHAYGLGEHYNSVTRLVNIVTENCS
Sequence of UniProt P46934 (P46934 whole entry, looked up): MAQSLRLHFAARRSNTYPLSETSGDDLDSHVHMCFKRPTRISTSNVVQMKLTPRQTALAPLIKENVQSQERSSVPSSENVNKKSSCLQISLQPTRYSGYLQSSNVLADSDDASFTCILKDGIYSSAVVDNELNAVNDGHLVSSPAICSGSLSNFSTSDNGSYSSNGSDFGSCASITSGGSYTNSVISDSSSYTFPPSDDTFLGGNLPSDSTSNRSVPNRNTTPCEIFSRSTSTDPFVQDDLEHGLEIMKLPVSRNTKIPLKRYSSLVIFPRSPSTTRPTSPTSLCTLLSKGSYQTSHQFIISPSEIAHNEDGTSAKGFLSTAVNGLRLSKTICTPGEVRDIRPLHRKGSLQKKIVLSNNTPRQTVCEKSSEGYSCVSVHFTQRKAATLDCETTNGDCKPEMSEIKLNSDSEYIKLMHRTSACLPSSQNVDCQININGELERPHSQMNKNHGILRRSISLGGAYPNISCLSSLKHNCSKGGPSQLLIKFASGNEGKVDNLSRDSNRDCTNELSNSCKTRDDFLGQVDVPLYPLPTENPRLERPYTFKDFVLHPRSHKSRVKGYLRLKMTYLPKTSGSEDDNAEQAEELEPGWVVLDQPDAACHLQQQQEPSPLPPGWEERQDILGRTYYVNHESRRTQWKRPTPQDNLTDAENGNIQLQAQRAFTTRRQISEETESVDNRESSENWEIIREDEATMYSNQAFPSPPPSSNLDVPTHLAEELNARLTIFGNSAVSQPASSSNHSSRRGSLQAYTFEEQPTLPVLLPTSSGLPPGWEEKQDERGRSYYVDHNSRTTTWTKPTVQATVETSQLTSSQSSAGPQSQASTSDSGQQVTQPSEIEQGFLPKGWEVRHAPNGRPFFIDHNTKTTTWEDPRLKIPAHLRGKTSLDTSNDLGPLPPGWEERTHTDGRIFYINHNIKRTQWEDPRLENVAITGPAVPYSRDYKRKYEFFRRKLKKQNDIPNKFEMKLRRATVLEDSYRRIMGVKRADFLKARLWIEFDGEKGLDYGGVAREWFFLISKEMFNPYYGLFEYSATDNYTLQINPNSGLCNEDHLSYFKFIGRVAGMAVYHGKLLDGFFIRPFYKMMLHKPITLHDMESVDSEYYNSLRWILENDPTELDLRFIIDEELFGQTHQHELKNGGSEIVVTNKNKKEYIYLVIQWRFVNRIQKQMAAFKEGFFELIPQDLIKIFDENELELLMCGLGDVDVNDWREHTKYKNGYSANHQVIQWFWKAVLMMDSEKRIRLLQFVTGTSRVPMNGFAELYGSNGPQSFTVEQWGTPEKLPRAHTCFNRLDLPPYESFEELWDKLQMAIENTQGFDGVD
Sequence of UniProt Q92692 (Q92692 whole entry, looked up): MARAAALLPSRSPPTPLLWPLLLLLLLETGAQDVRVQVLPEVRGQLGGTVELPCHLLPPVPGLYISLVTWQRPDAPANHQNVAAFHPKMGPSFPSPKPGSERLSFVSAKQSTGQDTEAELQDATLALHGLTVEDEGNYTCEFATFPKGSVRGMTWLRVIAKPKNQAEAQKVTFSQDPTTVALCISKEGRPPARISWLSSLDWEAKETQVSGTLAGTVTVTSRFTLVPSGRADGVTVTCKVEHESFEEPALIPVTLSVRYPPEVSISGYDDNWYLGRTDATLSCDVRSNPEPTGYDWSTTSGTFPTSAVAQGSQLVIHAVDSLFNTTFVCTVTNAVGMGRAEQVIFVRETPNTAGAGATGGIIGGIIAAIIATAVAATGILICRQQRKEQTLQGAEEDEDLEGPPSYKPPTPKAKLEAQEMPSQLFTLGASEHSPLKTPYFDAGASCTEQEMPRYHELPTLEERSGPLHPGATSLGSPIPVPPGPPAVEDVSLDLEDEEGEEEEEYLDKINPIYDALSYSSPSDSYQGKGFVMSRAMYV
Sequence of UniProt P19338 (P19338 whole entry, looked up): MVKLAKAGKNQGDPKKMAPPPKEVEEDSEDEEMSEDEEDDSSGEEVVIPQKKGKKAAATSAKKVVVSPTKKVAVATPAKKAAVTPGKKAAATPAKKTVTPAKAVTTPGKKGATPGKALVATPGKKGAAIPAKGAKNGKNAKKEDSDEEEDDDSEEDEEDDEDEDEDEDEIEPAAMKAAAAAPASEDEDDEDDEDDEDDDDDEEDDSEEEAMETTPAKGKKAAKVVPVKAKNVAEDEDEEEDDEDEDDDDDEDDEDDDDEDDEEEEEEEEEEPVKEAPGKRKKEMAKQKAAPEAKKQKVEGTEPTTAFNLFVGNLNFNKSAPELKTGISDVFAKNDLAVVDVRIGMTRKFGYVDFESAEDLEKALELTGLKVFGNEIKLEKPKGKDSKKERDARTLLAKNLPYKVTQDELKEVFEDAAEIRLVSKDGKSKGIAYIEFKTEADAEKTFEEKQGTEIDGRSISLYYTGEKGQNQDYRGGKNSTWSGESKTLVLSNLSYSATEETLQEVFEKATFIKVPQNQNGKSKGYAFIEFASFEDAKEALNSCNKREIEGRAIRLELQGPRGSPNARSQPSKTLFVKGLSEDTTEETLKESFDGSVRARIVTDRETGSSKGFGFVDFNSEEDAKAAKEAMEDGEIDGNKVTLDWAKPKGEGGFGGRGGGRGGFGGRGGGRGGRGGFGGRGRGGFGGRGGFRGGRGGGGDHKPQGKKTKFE

Target | log2 fold change [1] | log2 fold change (filanesib) | log2 fold change (zotarolimus) | log2 fold change (idasanutlin) | log2 fold change (alisertib) | log2 fold change [2] | log2 fold change (gefitinib) | log2 fold change [3] | log2 fold change (lapatinib) | log2 fold change (pictilisib)
NUP85 (UniProt Q9BW27) | 0.01 | -0.009 | -0.022 | 0.016 | -0.061 | -0.038 | 0.025 | 0.043 | -0.042 | 0.049
NCKAP1 isoform 2 (UniProt Q9Y2A7) | 0.019 | -0.042 | 0.025 | -0.035 | 0.067 | 0.008 | -0.009 | -0.038 | 0.016 | -0.049
NFATC2IP (UniProt Q8NCF5) | -0.008 | -0.015 | -0.021 | -0.141 | 0.01 | 0.026 | 0 | 0.056 | 0.029 | 0.098
OXSM (UniProt Q9NWU1) | 0.033 | -0.014 | -0.005 | 0.039 | -0.131 | -0.041 | -0.001 | 0.025 | 0.007 | 0.057
NOP2 isoform 4 (UniProt P46087) | -0.053 | 0.651 | 0.118 | 0.419 | -0.065 | 0.375 | -0.065 | -0.118 | 0.456 | -0.039
NOL11 (UniProt Q9H8H0) | -0.029 | 0 | 0.005 | -0.046 | -0.017 | 0.067 | -0.008 | 0.056 | 0.005 | 0.025
MRPS22 (UniProt P82650) | 0.041 | 0.05 | 0.071 | -0.301 (active) | 0.015 | 0.019 | -0.017 | -0.019 | 0.038 | -0.03
ORC5 (UniProt O43913) | 0.016 | 0.104 | 0.028 | -0.013 | 0.125 | 0.07 | 0.088 | 0.018 | 0.062 | 0.012
NCL (UniProt P19338) | -0.091 | 0.454 | 0.026 | 0.274 | -0.16 | -0.099 | -0.022 | -0.217 | 0.159 | -0.085
MLX (UniProt Q9UH92) | -0.054 | 0.027 | -0.009 | -0.071 | -0.014 | 0.025 | 0.022 | 0.057 | -0.099 | 0.05
MRPS18B (UniProt Q9Y676) | 0.011 | 0.065 | 0.035 | -0.205 | 0.069 | 0.024 | 0.078 | 0.018 | -0.005 | -0.106
MTHFD1 (UniProt P11586) | 0.048 | -0.07 | 0.04 | -0.036 | -0.001 | 0.017 | 0.055 | -0.015 | 0.014 | -0.002
MTHFS (UniProt P49914) | 0.032 | -0.023 | -0.02 | -0.006 | -0.065 | 0.041 | 0.053 | 0.052 | 0.028 | 0.016
NUP107 (UniProt P57740) | -0.005 | 0.233 | 0.032 | 0.026 | 0.007 | -0.116 | -0.073 | -0.04 | 0.137 | -0.13
NDUFB10 (UniProt O96000) | 0.044 | -0.025 | 0.006 | -0.035 | -0.021 | -0.047 | 0 | 0.05 | -0.035 | 0.082
NFATC3 (UniProt Q12968) | 0.039 | 0.056 | -0.109 | -0.009 | 0.006 | -0.109 | 0.048 | -0.002 | 0.015 | 0.086
OXR1 (UniProt Q8N573) | -0.018 | -0.078 | 0.009 | -0.014 | -0.059 | 0.034 | 0.003 | 0.018 | 0.011 | 0.164
MON1B (UniProt Q7L1V2) | -0.012 | 0.029 | -0.008 | -0.056 | -0.136 | 0.065 | -0.012 | 0.037 | 0.055 | 0.029
MRPS31 (UniProt Q92665) | 0.016 | 0.029 | 0.03 | -0.202 | -0.008 | -0.025 | -0.077 | -0.016 | 0.054 | -0.005
MRPS6 (UniProt P82932) | 0.204 | -0.019 | 0.038 | -0.275 (active) | 0.029 | 0.012 | -0.051 | -0.081 | 0.035 | -0.003
NUP160 (UniProt Q12769) | -0.043 | -0.003 | 0.017 | 0.004 | -0.076 | -0.068 | 0.033 | 0.037 | 0.057 | -0.021
MRPS24 (UniProt Q96EL2) | -0.153 | 0.047 | 0.088 | -0.134 | -0.104 | 0.096 | -0.056 | -0.014 | 0.047 | -0.174
OTUD6B (UniProt Q8N6M0) | 0.016 | -0.025 | 0.1 | -0.012 | 0.005 | 0.005 | -0.017 | -0.013 | -0.028 | 0.017
NEDD4 isoform 4 (UniProt P46934) | 0.036 | -0.02 | 0.064 | -0.042 | 0.053 | 0.027 | 0.074 | -0.029 | 0.028 | -0.017
NUCKS1 (UniProt Q9H1E3) | -0.035 | 0.051 | -0.031 | -0.011 | -0.071 | 0.182 | -0.001 | 0.02 | -0.064 | -0.011
NECTIN2 (UniProt Q92692) | -0.028 | 0.027 | -0.042 | -0.003 | -0.084 | 0.011 | 0.06 | 0.014 | -0.01 | 0.021
MRPS5 (UniProt P82675) | -0.06 | 0.078 | 0.091 | -0.37 (active) | 0.021 | 0.015 | -0.026 | 0.02 | 0.054 | -0.026
MND1 (UniProt Q9BWT6) | -0.037 | -0.057 | -0.077 | 0.099 | 0.062 | -0.235 | -0.193 | 0.03 | -0.025 | 0.032
NDUFS8 (UniProt O00217) | -0.07 | -0.122 | -0.003 | -0.147 | -0.15 | -0.069 | -0.028 | 0.081 | 0.01 | 0.018
NUMB (UniProt P49757) | -0.051 | 0.074 | 0.015 | 0 | -0.064 | 0.04 | 0.027 | -0.017 | 0.012 | 0.076
